Rows were chosen to be rich in hits. Some 1.6% of all compounds tested hit in one or more screens of this group.
KCNQ2 block = blocks the rat KCNQ2 potassium channel | CHO-K1 KCNQ2, FluxOR thallium flux, 20 min; hits give low values | AID 2156 | 310,000 compounds, 1.1% hits | B-score at 10 µM | O88943;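 active means fluorescence ratio B-score at most minus 3 library SDs, with starting brightness B-score within 2 library SDs, cut at about -5.5 in these data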
KCNQ2 enhance = KCNQ2 (rat) channel potentiation | B-score at 10 µM | 310,000 compounds, 0.54% hits | AID 2239 | O88943 | CHO-K1 KCNQ2, FluxOR thallium flux fluorescence; hits give high values;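 active means fluorescence ratio B-score at least 3 SD of library B-scores, with initial fluorescence B-score within 3 of them, cut at about 5.3 in these data; same plate scores as AID 2156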;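 further: B-score of peak minus minimum over baseline fluorescence ratio after K+ and Tl+ stimulus; positive B-score means potentiation of KCNQ2 with more thallium influx and brighter signal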
Kir21 confirm = confirmation of mouse Kir2.1 potassium channel inhibitors; shares compounds with KCNQ2 enhance; Kir2.1-expressing cells, FluxOR thallium flux fluorescence; hits give low values; Tl flux remaining, % of negative control (hits give low values), % at 10 µM; 2,300 compounds, 41% hits;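 active means Primary-screen hit whose thallium flux fell at least 3 control SD below untreated wells in both duplicates, with normal baseline fluorescence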;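 further: 0% = blank wells without stimulus and 100% = stimulated no-compound controls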
Target sequence (P35561 whole entry, looked up): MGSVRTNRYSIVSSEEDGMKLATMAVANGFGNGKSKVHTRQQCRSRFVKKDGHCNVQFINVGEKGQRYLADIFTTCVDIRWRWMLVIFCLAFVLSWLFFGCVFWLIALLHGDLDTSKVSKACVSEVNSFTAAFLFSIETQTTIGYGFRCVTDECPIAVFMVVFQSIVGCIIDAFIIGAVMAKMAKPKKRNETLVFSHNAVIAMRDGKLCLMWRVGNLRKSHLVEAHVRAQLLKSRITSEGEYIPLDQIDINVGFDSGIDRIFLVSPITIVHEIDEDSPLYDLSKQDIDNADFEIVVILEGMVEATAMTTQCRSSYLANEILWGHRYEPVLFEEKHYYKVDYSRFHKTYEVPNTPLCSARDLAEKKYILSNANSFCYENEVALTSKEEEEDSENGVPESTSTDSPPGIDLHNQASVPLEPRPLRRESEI
HEK293 ctr = parental HEK293 activity in Kir2.1 inhibitor counter-screen. shares compounds with KCNQ2 enhance. parental HEK293 cells, FluxOR thallium flux fluorescence; 0% = unstimulated blank wells. FluxOR signal as % of negative control (100 = no effect), % at 10 µM. 2,300 compounds, 19% hits. AID 2105;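 active means dye signal at least 3 control SD above or below untreated wells in both duplicates, raw fluorescence within 3, either direction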;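 further: percent is based on the flux ratio of peak minus minimum fluorescence over baseline F0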
CHO-K1 Tl ctr = alters thallium flux in parental CHO-K1 cells, KCNQ2 counter-screen | shares compounds with KCNQ2 enhance | FluxOR thallium flux fluorescence; zero = vehicle mean+3SD, 100% = vehicle-minus-blank window | activity increase over 3SD of controls, % at 10 µM | 1,200 compounds, 43% hits;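 active means signal rise of at least 3 SD above the untreated control mean, in both duplicate wells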;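 further: counter screen of KCNQ2 potentiator hits so any rise reflects channel-independent effects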
KCNQ1 pot spec = tests whether KCNQ2 potentiators also act on human KCNQ1. shares compounds with KCNQ2 enhance. CHO KCNQ1 stable, FluxOR thallium flux fluorescence; beyond 3SD, as % of vehicle-control signal. activation over 3SD threshold, % at 10 µM. 1,200 compounds, 28% hits;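 active means fluorescence ratio rise of at least 3 SD of vehicle wells above their mean, in both replicate wells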;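 further: 0% = vehicle mean plus 3 SD and 100% = vehicle minus unstimulated blank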
KCNQ2 pot confirm = confirmation of rat KCNQ2 potassium channel potentiators; shares compounds with KCNQ2 enhance; potentiation, less the hit threshold, % at 10 µM; AID 2287; CHO-KCNQ2 cells, FluxOR thallium flux fluorescence; 1,200 compounds, 68% hits;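 active means fluorescence ratio rising 3 SD or more over the vehicle control mean in both replicates, plus primary screen hit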;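 further: peak minus minimum thallium fluorescence divided by baseline after K/Tl stimulus; 0% = vehicle mean plus 3 SD and 100% = vehicle minus unstimulated blank difference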
Kir2-1 sel = tests whether KCNQ2 potentiators also affect mouse Kir2.1; activity over 3SD threshold, % at 10 µM; 1,200 compounds, 2% hits; shares compounds with KCNQ2 enhance; HEK293 Kir2.1, FluxOR thallium flux fluorescence;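 active means fluorescence ratio rise of at least 3 SD above the vehicle-control mean, seen in both replicates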;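 further: 0% = vehicle mean plus 3 SD and 100% = vehicle minus no-stimulus blank window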
KCNQ2 W236L MoA = KCNQ2 potentiators acting on retigabine-insensitive rat KCNQ2 W236L mutant. shares compounds with KCNQ2 enhance. CHO KCNQ2-W236L, automated patch clamp current. current increase over 3SD of negative controls (%), hits give high values, % at 25 µM. 940 compounds, 10% hits. AID 2558;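 active means current increase at least 3 SD of the untreated controls above them in both duplicate recordings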
Active calls of the source: *.

For CCn1cc(CCC(=O)NCc2ccccc2OC)c2ccccc21 the results were KCNQ2 block inactive, KCNQ2 enhance 0.26, Kir21 confirm 49.5%* and HEK293 ctr inactive.
For CN(C)C(=O)c1ccccc1Sc1ccc(Cl)cc1Cl the results were KCNQ2 block inactive.
For CCOC(=O)N1CCN(C(=O)C2CCN(C(=O)c3ccc(C(C)(C)C)cc3)CC2)CC1 the results were KCNQ2 block inactive.
COc1cccc(NC(=O)N(Cc2ccco2)C(C)c2cccs2)c1 (stereo not given) was read as KCNQ2 block inactive and KCNQ2 enhance 0.15.
`COc1cc2ncnc(NCCc3ccccc3)c2cc1OC` gave KCNQ2 block inactive, KCNQ2 enhance 5.42*, Kir21 confirm inactive, HEK293 ctr 131.0%*, CHO-K1 Tl ctr 10.9*, KCNQ1 pot spec -9.1, KCNQ2 pot confirm -8.2 and Kir2-1 sel -20.6.
Screening CCCCN(Cc1cccs1)S(=O)(=O)c1csc(C(N)=O)c1 returned KCNQ2 block inactive, Kir21 confirm 45.5%* and HEK293 ctr inactive.
OC(COc1ccc(Cl)cc1Cl)CN1CCc2ccccc2C1 (stereo not given) was read as KCNQ2 block inactive, Kir21 confirm 39.5%* and HEK293 ctr inactive.
`COc1cc(CNC(C)(C)CO)cc(Br)c1OCc1ccccc1` gave KCNQ2 block inactive and KCNQ2 enhance 1.43.
For CC1CCc2c(sc(NC(=O)c3ccco3)c2C(=O)O)C1 (stereo not given) the results were KCNQ2 block inactive and KCNQ2 enhance 1.58.
`Cc1cccc(N2CCN(S(=O)(=O)c3c(C)[nH]c(C)c3C(=O)N3CCCC3)CC2)c1C` gave KCNQ2 block inactive.
`Cc1noc(C)c1C(=O)NCc1ccccc1F` gave KCNQ2 block inactive.
For CCCCCN=C(N)N/N=C/c1c[nH]c2ccc(OC)cc12 the results were KCNQ2 block inactive, KCNQ2 enhance 8.75*, Kir21 confirm inactive, HEK293 ctr inactive, CHO-K1 Tl ctr 50.9*, KCNQ1 pot spec -17.5, KCNQ2 pot confirm -43.3 and Kir2-1 sel -94.0.
`CCC(=O)N(CCC(c1ccco1)C(C)C)Cc1ccccc1` (stereo not given) gave KCNQ2 block inactive, Kir21 confirm 50.0%* and HEK293 ctr 68.5%*.
For C/C(=N\NC(N)=S)C1(C)CC2(CC(C)(C)OC2=O)C(=O)O1 (stereo not given) the results were KCNQ2 block inactive and KCNQ2 enhance 0.11.
For OC(CNCc1cccc(Br)c1)c1ccccc1 (stereo not given) the results were KCNQ2 block inactive and KCNQ2 enhance 0.38.
Screening O=C(CN(C1CCCCC1)S(=O)(=O)c1ccccc1)N1CCCC1 returned KCNQ2 block inactive.
Screening S=C(Nc1ccc(Oc2ccccc2)cc1)Nc1cccnc1 returned KCNQ2 block inactive, KCNQ2 enhance 17.8*, Kir21 confirm inactive, HEK293 ctr inactive, CHO-K1 Tl ctr 8.9*, KCNQ1 pot spec -3.7, KCNQ2 pot confirm 83.0*, Kir2-1 sel -28.6 and KCNQ2 W236L MoA 4.7%*.
`O=C(NNC1=C(C(=O)C(F)(F)F)CCC1)c1ccccc1Cl` gave KCNQ2 block inactive, KCNQ2 enhance 19.1*, Kir21 confirm inactive, HEK293 ctr inactive, CHO-K1 Tl ctr -8.2, KCNQ1 pot spec -20.0, KCNQ2 pot confirm 73.5*, Kir2-1 sel -28.2 and KCNQ2 W236L MoA inactive.
Cc1noc(/C=C/N(C)C)c1S(=O)(=O)N1CCCC(C(=O)Nc2ccccc2F)C1 (stereo not given) was read as KCNQ2 block inactive and KCNQ2 enhance 0.6.
Screening O=C(Cn1ccc(C(F)(F)F)n1)N=Nc1c(O)[nH]c2ccccc12 returned KCNQ2 block inactive.
For COc1ccc(C(=O)NC(=S)Nc2ccccc2N2CCOCC2)cc1Br the results were KCNQ2 block inactive.
Screening Cc1cccc(C(=O)NCC(=O)NCC2COc3ccccc3O2)c1 (stereo not given) returned KCNQ2 block inactive and KCNQ2 enhance 0.22.
`Cc1cccc(N(C(=O)CCC(=O)Nc2cc(C)on2)C(C(=O)NC2CCCC2)c2ccccc2)c1` (stereo not given) gave KCNQ2 block inactive and KCNQ2 enhance 0.2.
Cc1cc(NC(=O)CSc2nc3c(C)c(C)ccc3cc2C)no1 was read as KCNQ2 block inactive, KCNQ2 enhance 5.94*, Kir21 confirm inactive, HEK293 ctr inactive, CHO-K1 Tl ctr -26.1, KCNQ1 pot spec -7.9, KCNQ2 pot confirm -11.3 and Kir2-1 sel -35.1.
Cc1cccc(CC(=O)NC2CCN(C)CC2)c1 was read as KCNQ2 block inactive.
O=C(COC(=O)C1(c2ccccc2F)CCCC1)NCc1cccs1 was read as KCNQ2 block inactive, Kir21 confirm 73.0%* and HEK293 ctr inactive.
For COc1ccc(/C=N/Nc2cc(C)nc3c(C)cccc23)cc1 the results were KCNQ2 block inactive.
Screening Cc1ccc(-n2c(=S)[nH]c3sc4c(c3c2=O)CCC4)cc1 returned KCNQ2 block inactive and KCNQ2 enhance 1.97.
`C=CCn1c(O)c2ccc(C(=O)N=NC(=O)c3ccc(F)cc3)cc2c1O` gave KCNQ2 block inactive and KCNQ2 enhance 0.48.
For CSc1nc(=S)c2[nH]c(=S)[nH]c2[nH]1 the results were KCNQ2 block inactive and KCNQ2 enhance 1.31.
